Values joined by “and” are separate entries in the source; they are usually repeats but may differ in a detail not shown here. Equal values may be shown once.

Here are results for 39 molecules from PubChem BioAssay.

Sequence of Concanavalin-A (Canavalia ensiformis) (P02866 whole entry, looked up): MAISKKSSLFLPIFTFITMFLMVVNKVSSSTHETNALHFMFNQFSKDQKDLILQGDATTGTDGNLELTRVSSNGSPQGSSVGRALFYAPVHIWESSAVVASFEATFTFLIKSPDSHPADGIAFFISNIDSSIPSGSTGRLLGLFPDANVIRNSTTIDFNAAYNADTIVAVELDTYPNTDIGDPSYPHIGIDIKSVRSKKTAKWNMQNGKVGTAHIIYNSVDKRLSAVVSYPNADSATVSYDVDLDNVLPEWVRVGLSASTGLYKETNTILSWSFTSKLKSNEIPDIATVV

This assay addresses Concanavalin-A (Canavalia ensiformis) (UniProt P02866). Put plainly: compounds binding concanavalin A lectin – biochemical, small-molecule microarray, Alexa647 label, 635 nm, artefact control for SMM control protein annotation, primary screen (AID 1127).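 Also: z combines 667 nm emission intensity with signal-to-noise across three replicate slides.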 Particulars: ConA-A647 binding fluorescence, higher = more signal.
As to `C=CCN(C(=O)C(c1cccs1)N(C(=O)/C=C\C(=O)O)c1ccc(CCO)cc1)c1ccc(OC)cc1` (centres undefined), the composite z-score was -1.33 and -2.24.

`CO[C@@H]1COC(=O)CC=C[C@H](C)COC(=O)[C@H](C)NC(=O)CC=C[C@H]1C` had a composite z-score of 0.161.

For the molecule `CCOC(=O)c1ccc(NC(=O)O[C@H]2[C@H](OC(=O)Nc3ccccc3)[C@@H](OC(=O)Nc3ccccc3)[C@@H](OC)O[C@@H]2CO)cc1`, the composite z-score was 1.23 and 1.17.

Consider `COC(=O)C1=C(C)N(Cc2ccccc2)C2=C(C(=O)c3ccccc3)[C@H](c3ccccc3)[C@@](O)(C(=O)OC)C(=O)N2[C@@H]1c1ccccc1`, for which the composite z-score is 0.914 and 0.37.

Turning to `C[C@@]1([C@@H](NC(=O)Cc2ccccc2)c2ccc(-c3ccccc3)cc2)C[C@H]1C1CCCCC1`, the composite z-score was 0.956 and 0.166 and 1.12.

Turning to `CC(CO)N1C(=O)[C@@H]2C3C(=O)OCCC=C[C@H]3OC23C=CCN(CCN2CCOCC2)C(=O)[C@@H]13` (some centres undefined), the composite z-score is 0.116 and 0.686.

For `C=C[C@H](C)[C@H](O)c1ccc(O)c2ccccc12`, the composite z-score was -1.05 and -0.559.

For `C=CCN(CCCC)C(=O)C(c1cccs1)N(C(=O)/C=C\C(=O)O)c1c(Cl)cccc1CO` (centres undefined), the composite z-score was -3.43 and -2.5.

`C#CCCCON=C1C[C@@H](O)[C@@H](O)[C@@H]2[C@@H]3C(=O)N(C4CCCCC4)C(=O)[C@@H]3CC[C@H]12` yielded a composite z-score of 1.15.

On to `Cc1ccc(S(=O)(=O)N[C@H]2COC(=O)[C@@H](C)COC(=O)[C@H](C)NC(=O)CC=C[C@H]2C)cc1`, for which the composite z-score was -0.681.

As to `C=CCN(C(=O)C1N(CCOCCO)C(=O)C2C(C(=O)O)C3C=CC21O3)C(C)(C)C` (centres undefined), the composite z-score was -0.455 and -0.884.

As for `C=CCN(CCCC)C(=O)C1N(CCOCCO)C(=O)C2C(C(=O)O)C3C=CC21O3` (centres undefined), the composite z-score is -0.268 and -1.9.

Regarding `COc1ccc(COC(=O)NN=C2C[C@@H](O)[C@@H](O)[C@@H]3[C@@H]4C(=O)N(C(C)(C)C)C(=O)[C@@H]4CC[C@H]23)cc1`, the composite z-score is -0.457.

Consider `COC(=O)C1=C2N(Cc3ccccc3)C(C)=C(C(=O)OC)[C@@H](c3ccccc3)N2C(=O)[C@](O)(C(=O)OC)C1`, for which the composite z-score was 0.712 and -0.0245.

Turning to `C[N+](C)(C)CCCCNC(=O)[C@@H]1C[C@@H]2C(=O)N[C@@H](CCCC[N+](C)(C)C)C(=O)N2[C@@H]1c1cccc(OCCO)c1`, the composite z-score is 1.13 and 0.657.

Take `C[C@@H]1CC[C@H]2C(=O)N3[C@@H](CC[C@@H](C)[C@@H]3c3ccc(-c4ccco4)cc3)C(=O)N2[C@H]1c1ccc(-c2ccco2)cc1`: the composite z-score was 1.11 and 1.16.

As for `C=CCN(Cc1ccccc1)C(=O)C1N(c2ccc(CCO)cc2)C(=O)C2C(C(=O)O)C3C=CC21O3` (centres undefined), the composite z-score is -1.82 and -1.97.

Consider `CC(C)N1CC=CC23O[C@@H]4C=CCCOC(=O)C4[C@H]2C(=O)N(C(C)CO)[C@@H]3C1=O` (some centres undefined), for which the composite z-score was 0.0938 and -1.42.

The molecule `CC(C)C(=O)N[C@@H]1CCCN1C(=O)C=Cc1ccccc1` returned a composite z-score of 0.315.

In the case of `CO[C@@H]1COC(=O)[C@H](Cc2ccccc2)NC(=O)CC=C[C@@H](C)[C@H](OC)COC(=O)[C@@H](C)NC(=O)CC=C[C@H]1C`, the composite z-score is -0.85 and -0.233.

As for `COC(=O)[C@@]1(Cc2ccc(OC)cc2)[C@H]2c3cc(C(=O)N(C)C)n(Cc4ccc(O)c(OC)c4)c3C[C@H]2CN1C(=O)c1ccccc1`, the composite z-score was 0.311 and 0.836.

For `C=CCN(CCCCC)C(=O)C1N(CCCCCCO)C(=O)C2C(C(=O)O)C3C=CC21O3` (centres undefined), the composite z-score is -0.556 and -1.47.

In the case of `O=c1n(-c2ccccc2)c(=O)n2n1CC[C@@H]1C(=NOC[C@@H](O)COCc3ccco3)[C@H]3O[C@H]3[C@@H](O)[C@@H]12`, the composite z-score was -0.331 and 0.101.

`CCOC(=O)NN=C1C[C@@H](O)[C@@H](O)[C@@H]2[C@@H]3C(=O)N(Cc4ccc5c(c4)OCO5)C(=O)[C@@H]3CC[C@@H]12` showed a composite z-score of 0.837.

`CCCCCN1CC=CC23O[C@@H]4C=CCCOC(=O)C4[C@H]2C(=O)N(C(C)CO)[C@@H]3C1=O` (some centres undefined): the composite z-score is -0.0729 and 0.147.

For `C=C[C@H](OC)[C@@H](O)c1ccc(OCCO)cc1`, the composite z-score was -2.17 and -0.715.

As to `CCCCN1CC=CC23O[C@@H]4C=CCCOC(=O)C4[C@H]2C(=O)N(C(C)CO)[C@@H]3C1=O` (some centres undefined), the composite z-score is -1.63 and 0.0212.

Regarding `C=CCN(CCCCC)C(=O)C1N(CCOCCO)C(=O)C2C(C(=O)O)C3C=CC21O3` (centres undefined), the composite z-score was -1.88 and -1.67.

Regarding `C=CCN(CCCCC)C(=O)C(c1cccs1)N(C(=O)/C=C\C(=O)O)c1ccc(CCO)cc1` (centres undefined), the composite z-score is -0.222 and -0.806.

For the molecule `O=C1NC(=O)C2C1C=CC(C(O)c1ccc([N+](=O)[O-])cc1)N2Nc1ccc(Cl)cc1Cl` (centres undefined), the composite z-score is 0.738 and 0.461.

`COC(=O)[C@@]1(Cc2ccccc2)[C@H]2c3cc(C(=O)N(C)C)n(C[C@H](O)CO)c3C[C@H]2CN1C(=O)c1ccccc1`: the composite z-score was -0.148 and -0.0788.

`CO[C@H]1COC(=O)CC=C[C@@H](C)COC(=O)[C@H](CCSC)NC(=O)CC=C[C@@H]1C`: the composite z-score was -0.773 and -2.15.

Take `C=CC[C@@H](O)c1ccc(O)c2ccccc12`: the composite z-score was 0.89 and 0.565.

As to `CCOC(=O)C[C@H]1[C@H](OC(=O)c2ccccc2-c2ccccc2)[C@@H](NC(=O)Cc2ccc(OC)cc2)c2cc(OCCCO)ccc2N1C(=O)c1ccc2ccccc2n1`, the composite z-score was 0.0022 and 0.662.

Regarding `CN1C(=O)C2CC=C([C@H]3Oc4ccccc4S(=O)(=O)N4CCC[C@@H]34)CC2C1=O` (some centres undefined), the composite z-score is -0.476 and -1.05.

As to `C[N+](C)(C)CCCCNC(=O)[C@H]1C[C@H]2C(=O)N[C@@H](CCCC[N+](C)(C)C)C(=O)N2[C@H]1c1ccc(O)cc1`, the composite z-score was 1.16 and -0.33.

Take `C=CCN(Cc1ccccc1)C(=O)C1N(c2c(Cl)cccc2CO)C(=O)C2C(C(=O)O)C3C=CC21O3` (centres undefined): the composite z-score was -1.31 and -1.79.

In turn, `O=C1[C@H]2[C@H]3[C@H](O)[C@H](O)CC(=NOCc4ccccc4)[C@H]3CC[C@H]2C(=O)N1Cc1ccccc1` returned a composite z-score of -0.229.

`COC(=O)[C@@]1(Cc2ccc(F)cc2)[C@H]2c3cc(C(=O)N4CCCC4)n(Cc4c(CO)[nH]cc(C)c4=O)c3C[C@H]2CN1C(=O)c1ccccc1`: the composite z-score was 0.196 and 0.0402.
